Bioassay records from PubChem.
TDP1 cell CPT: qHTS for Inhibitors of human tyrosyl-DNA phosphodiesterase 1 (TDP1): qHTS in cells in presence of CPT; chicken DT40 Tdp1-/-;hTDP1 cells + 20 nM CPT, ATP luminescence, 48 h; Potency, µM (doses to about 46.2 µM), usual class: inhibitors; hit rate 12% among 420,000; AID 686979, 2013; also: nearly all actives have a fitted effect of over 55% in size
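Chicken DT40 Tdp1-/- cells complemented with human TDP1, 400 cells/well, exposed to compounds plus 20 nM camptothecin for at least 48 h at 37 C; viability read as ATP content by CellTiter-Glo luminescence.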
TGFb inhibitor: qHTS for Inhibitors of TGF-b. HepG2 CAGA-GFP TGF-b/SMAD3 reporter, GFP fluorescence, 18 h; TGF-beta stimulated, 500 pg/mL final. Potency, µM (series often up to 46.1 µM), most hits filed as inhibitors. hit rate 1.2% among 410,000. AID 588855, 2011; also: nearly all actives have a fitted effect of over 65% in size
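Cell-based qHTS in HEPG2 carrying a CAGA-GFP Smad reporter; compounds added before 500 pg/mL final TGF-beta, 18 h incubation at 37 degrees C, GFP fluorescence quantified per cell by imaging cytometry.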
HepG2 tox: qHTS for Inhibitors of TGF-b: Cytotox Counterscreen; HepG2 CAGA-GFP viability, ATP luminescence, 18 h; Potency, µM (series often up to 46.1 µM), actives largely listed as cytotoxic; hit rate 0.76% among 410,000
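HepG2 CAGA-GFP cells (1000/well, DMEM with 1% FBS) received compound, then TGF-beta at 500 pg/mL final, and were incubated 18 hours at 37 degrees C. Viability was read by CellTiter-Glo luminescence. Media-only wells were set as complete cell-killing and DMSO as no toxicity.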
TDP1 cell noCPT: qHTS for Inhibitors of human tyrosyl-DNA phosphodiesterase 1 (TDP1): qHTS in cells in absence of CPT | hit rate 15% among 420,000 | DT40 Tdp1-/- hTDP1 cells, no CPT, ATP luminescence, 48 h | AID 686978, 2013 | Potency, µM (top dose mostly 46.2 µM), usual class: inhibitors; also: nearly all actives have a fitted effect of over 55% in size
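Growth of hTDP1-complemented DT40 Tdp1-knockout cells is measured by ATP luminescence after at least 48 hr compound exposure at 37 °C, with DMSO substituting for the 20 nM CPT used in the parallel screen.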
TDP1 inh: qHTS Assay for Inhibitors of Tyrosyl-DNA Phosphodiesterase (TDP1). recombinant TDP1, AlphaScreen DNA substrate cleavage. Potency, µM (top dose mostly 130 µM), most hits filed as inhibitors. hit rate 0.28% among 350,000; also: nearly all actives have a fitted effect of over 40% in size
Target sequence (Q9NUW8 whole entry, looked up): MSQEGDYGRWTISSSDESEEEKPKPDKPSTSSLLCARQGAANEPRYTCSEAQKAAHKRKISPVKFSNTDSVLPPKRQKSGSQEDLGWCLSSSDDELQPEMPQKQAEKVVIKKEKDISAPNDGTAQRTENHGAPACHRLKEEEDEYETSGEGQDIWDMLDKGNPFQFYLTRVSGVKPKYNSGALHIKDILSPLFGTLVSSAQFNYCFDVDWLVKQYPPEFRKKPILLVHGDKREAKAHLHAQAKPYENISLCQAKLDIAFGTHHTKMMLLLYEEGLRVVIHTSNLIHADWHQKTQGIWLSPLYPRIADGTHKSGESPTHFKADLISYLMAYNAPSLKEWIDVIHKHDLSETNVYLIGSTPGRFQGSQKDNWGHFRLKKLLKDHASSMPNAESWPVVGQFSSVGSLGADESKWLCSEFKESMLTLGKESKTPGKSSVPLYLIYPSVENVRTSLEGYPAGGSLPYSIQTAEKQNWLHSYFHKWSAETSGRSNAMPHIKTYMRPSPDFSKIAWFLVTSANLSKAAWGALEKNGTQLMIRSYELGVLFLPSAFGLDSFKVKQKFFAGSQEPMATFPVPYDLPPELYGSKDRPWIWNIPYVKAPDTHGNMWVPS
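AlphaScreen read-out: signal falls as enzyme removes the 3' tyrosine-FITC from a 5'-biotinylated DNA oligo (15 nM, 5 min, RT). Enzyme was E. coli-made recombinant Tdp1 at 1 nM, exposed to compound for 15 min beforehand; beads 10 ug/ml, 10 min.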
IL-1B inflam inh: qHTS for Inhibitors of Inflammasome Signaling: IL-1-beta AlphaLISA Primary Screen | hit rate 4.7% among 360,000 | THP-1 LPS/ATP IL-1B secretion, AlphaLISA, 16 h; active compounds read low | activity change, % at 57.5 µM; in the data active = activity change below about -50%; inconclusive = mostly about -30% to -49%
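THP-1 cells pretreated 1 hr with compounds (up to 57.5 uM final), then stimulated with LPS (250 ng/mL final) plus ATP (1.25 mM final); secreted IL-1B measured by AlphaLISA after 16 hr, decreased signal indicating inhibition.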
A number is an active result; [ ] = another dose, or the depositor's remark. Rows were chosen to be rich in hits. Some 18% of all compounds tested hit in one or more screens of this group. Unless noted, calls follow the shape of the dose curve; as a rule, active = well fitted curve in the direction sought with a large enough effect; inconclusive = small, poorly fitted or top-dose-only effect, or another doubt; inactive = no such curve, though single readings can be large; an effect the other way counts as inactive or inconclusive.

O=C(NNC(=S)NC(=O)c1ccccc1)c1ccc([N+](=O)[O-])cc1 was read as TDP1 cell CPT 13µM, TGFb inhibitor inactive, HepG2 tox inactive, TDP1 cell noCPT 12µM and IL-1B inflam inh inactive.
Screening O=C(Nc1ccc(F)cc1)c1nc(SCc2ccccc2F)ncc1Cl returned TDP1 cell CPT inactive, TGFb inhibitor inconclusive, HepG2 tox inactive, TDP1 cell noCPT inactive and TDP1 inh inactive.
CSc1nc(N)c(C(=O)Nc2ccc([N+](=O)[O-])cc2)s1 was read as TDP1 cell CPT inactive, TGFb inhibitor inactive, HepG2 tox inactive, TDP1 cell noCPT inconclusive, TDP1 inh inactive and IL-1B inflam inh -75.
Screening CC(OC(=O)c1cccs1)C(=O)Nc1nc(-c2ccccc2)cs1 (stereo not given) returned TDP1 cell CPT inconclusive, TGFb inhibitor inconclusive, HepG2 tox inactive, TDP1 cell noCPT inconclusive, TDP1 inh inactive and IL-1B inflam inh inactive.
For CCCn1c(SCC(=O)Nc2ccccc2CC)nnc1C(C)C the results were TDP1 cell CPT 21µM, TGFb inhibitor inactive, HepG2 tox inactive, TDP1 cell noCPT 18µM, TDP1 inh inactive and IL-1B inflam inh inactive.
Cc1ccc(S(=O)(=O)N2CCN(C(=O)c3ccc(COc4ccccc4)o3)CC2)cc1 was read as TDP1 cell CPT inactive, TGFb inhibitor inactive, HepG2 tox inactive, TDP1 cell noCPT inconclusive, TDP1 inh inactive and IL-1B inflam inh inactive.
`Oc1c(CN2CCN(c3ccccc3)CC2)cc(Br)c2cccnc12` gave TDP1 cell CPT 5.17µM, TGFb inhibitor inconclusive, HepG2 tox inactive, TDP1 cell noCPT 3.26µM and IL-1B inflam inh inactive.
`Cc1ccccc1OCC(=O)Nc1ccccc1-c1ccccc1NC(=O)COc1ccccc1C` gave TDP1 cell CPT inconclusive, TGFb inhibitor inconclusive, HepG2 tox inactive, TDP1 cell noCPT 15µM, TDP1 inh inactive and IL-1B inflam inh inactive.
For COc1ccc(CCNC(=O)c2cnn3c2NC(=C2CC2)C=C3C(F)F)cc1OC the results were TDP1 cell CPT 11.2µM, TGFb inhibitor inactive, HepG2 tox inactive and TDP1 cell noCPT 12.6µM.
For COc1ccc(NC(=O)c2cccc([N+](=O)[O-])c2)cc1 the results were TDP1 cell CPT inactive, TGFb inhibitor inactive, HepG2 tox inactive, TDP1 cell noCPT inactive, TDP1 inh inactive and IL-1B inflam inh inactive.
c1ccc(CNCc2nnc(-c3cc4ccccc4[nH]3)s2)cc1 was read as TDP1 inh inactive.
`CCOc1cc(/C=N/Nc2nnc(C)n2N)ccc1O` gave TDP1 cell CPT inconclusive, TGFb inhibitor 11.2µM, HepG2 tox 11.2µM, TDP1 cell noCPT inactive and IL-1B inflam inh inactive.
CC(C)Cn1c(N)c(C(=O)COC(=O)c2ccccc2C(=O)c2ccccc2)c(=O)n(C)c1=O was read as TDP1 cell CPT 16µM, TGFb inhibitor inactive, HepG2 tox inactive, TDP1 cell noCPT 9.2µM, TDP1 inh inactive and IL-1B inflam inh inactive.
Cc1nc2ccccc2c(=O)n1/N=C/C=C/c1ccccc1 was read as TDP1 cell CPT inconclusive, TGFb inhibitor inactive, HepG2 tox inactive, TDP1 cell noCPT inconclusive, TDP1 inh inactive and IL-1B inflam inh inactive.
`O=C(/C=C(/c1ccc(Cl)cc1)n1cncn1)c1ccccc1` gave TDP1 cell CPT inconclusive, TGFb inhibitor inactive, HepG2 tox inactive, TDP1 cell noCPT inconclusive, TDP1 inh inactive and IL-1B inflam inh -58.
Screening O=C(Cc1ccc(Cl)cc1)NNC(=O)c1ccco1 returned TDP1 cell CPT inactive, TGFb inhibitor inactive, HepG2 tox inactive, TDP1 cell noCPT inactive, TDP1 inh inactive and IL-1B inflam inh inactive.
Screening Cc1ccccc1C(=O)O/N=C(\N)Cc1cccs1 returned TDP1 cell CPT inconclusive, TGFb inhibitor inactive, HepG2 tox inactive, TDP1 cell noCPT inactive, TDP1 inh inactive and IL-1B inflam inh -61.
`COc1cc(OC)c(OC)cc1CN1CCCC(C(=O)c2sccc2C)C1` (stereo not given) gave TDP1 cell CPT inconclusive, TGFb inhibitor inactive, HepG2 tox inactive, TDP1 cell noCPT inconclusive, TDP1 inh inactive and IL-1B inflam inh inactive.
Screening O=C(Nc1cccc2ncccc12)c1ccc(Br)c([N+](=O)[O-])c1 returned TDP1 cell CPT inconclusive, TGFb inhibitor inactive, HepG2 tox inactive, TDP1 cell noCPT inconclusive, TDP1 inh inactive and IL-1B inflam inh -108.
O=C(CSc1nnc(-c2ccncc2)n1-c1ccccc1)Nc1ccc(Br)cc1 was read as TDP1 cell CPT inactive, TGFb inhibitor inactive, HepG2 tox inactive, TDP1 cell noCPT inactive and TDP1 inh inactive.
Screening COC1=CC(=O)c2c(ccc3ncnc(N)c23)C1=O returned TDP1 cell CPT 0.206µM, TGFb inhibitor 0.891µM, HepG2 tox 1.41µM, TDP1 cell noCPT 0.291µM and IL-1B inflam inh -112.3.
COc1ccccc1CNc1ncncc1-c1ccc(N(C)C)cc1 was read as TDP1 cell CPT inconclusive, TDP1 cell noCPT inconclusive and TDP1 inh inactive.
O=C1NC[C@@H](CCCCN2C[C@H](Cc3ccccc3)N(CCc3ccc(O)cc3)C(=O)C2=O)N(CCc2ccccc2)C1=O was read as TDP1 cell CPT inactive, TDP1 cell noCPT inactive and IL-1B inflam inh inactive.
`CC(=O)c1cccc(NS(=O)(=O)c2c(C)nc3sc(C)cn3c2=O)c1` gave TDP1 cell CPT 18µM, TGFb inhibitor inactive, HepG2 tox inactive, TDP1 cell noCPT 15µM and TDP1 inh inactive.
Screening COc1cc([C@@H]2c3cc4c(cc3C(O[C@@H]3O[C@@H]5COC(c6cccs6)O[C@H]5[C@H](O)[C@H]3O)C3COC(=O)[C@@H]32)OCO4)cc(OC)c1O (stereo not given in full) returned TDP1 cell CPT 0.012µM and TDP1 cell noCPT 0.013µM.
COc1cc(S(=O)(=O)Nc2ccccc2)ccc1N=Cc1c(C)[nH]n(-c2ccc(C)cc2)c1=O was read as TDP1 inh inactive.
Screening CC1CC(C)(C)NC(=S)N1CCCC(=O)Nc1ccc(Br)cc1 (stereo not given) returned TDP1 cell CPT inconclusive, TGFb inhibitor inactive, HepG2 tox inactive, TDP1 cell noCPT inconclusive, TDP1 inh inactive and IL-1B inflam inh -78.1.
